Rows were chosen to be rich in hits. Some 1.4% of all compounds tested hit in one or more screens of this group.
NS1 inh – inhibitors of influenza NS1 protein function | actives 0.4% (n = 270,000) | Potency, µM (top dose mostly 46.1 µM); calls by dose curve; note: actives are rising curves; nearly all actives have a fitted effect of over 50% in size
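OD600 was taken as the measure of yeast growth restored by compound in an NS1-expressing S. cerevisiae strain. Cells had been washed out of glucose medium and diluted 1:100 into galactose -URA medium, pH 6.0.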
AmpC no deterg – AmpC beta-lactamase inhibition without detergent; AmpC nitrocefin hydrolysis, absorbance 480 nm, 0.0001% Triton; Potency, µM (titrated, usually from 57.1 µM), usual class: inhibitors; actives 0.52% (n = 330,000); AID 485341; note: nearly all actives have a fitted effect of over 20% in size
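20 mM phosphate pH 7.0 + 0.01% (detergent screen) or 0.0001% Triton X-100; 5.3 nM AmpC reagent; cpd preinc 15 min RT; nitrocefin (800 uM stock) to start; A480 q20 s × 4 min; Activity was normalised to no-enzyme and no-compound control wells.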
SARS PLpro yeast – inhibitors of SARS-CoV papain-like protease in yeast | actives 0.19% (n = 330,000) | Potency, µM (titrated, usually from 32.9 µM), usual class: activators | S. cerevisiae expressing SARS-CoV PLpro, growth rescue | AID 485353; calls by dose curve; note: nearly all actives have a fitted effect of over 55% in size
Giardia FBPA inh – blocks Giardia fructose-bisphosphate aldolase activity; A8B2U2; purified Giardia FBPA; Potency, µM (doses to about 59.6 µM), actives largely listed as inhibitors; actives 0.71% (n = 290,000); AID 2451; note: nearly all actives have a fitted effect of over 55% in size
Target sequence (A8B2U2 whole entry, looked up): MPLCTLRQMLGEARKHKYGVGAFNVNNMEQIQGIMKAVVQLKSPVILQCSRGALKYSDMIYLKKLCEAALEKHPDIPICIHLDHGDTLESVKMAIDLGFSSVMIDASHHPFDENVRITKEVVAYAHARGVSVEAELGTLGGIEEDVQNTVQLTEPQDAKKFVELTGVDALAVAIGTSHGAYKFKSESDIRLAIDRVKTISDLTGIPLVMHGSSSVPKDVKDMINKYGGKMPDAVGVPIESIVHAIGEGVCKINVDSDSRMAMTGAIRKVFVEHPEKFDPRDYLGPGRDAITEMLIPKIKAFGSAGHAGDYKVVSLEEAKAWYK
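40 nM FBPA preincubated 10 min at RT with compound (up to 57.5 uM final), then substrate plus GAPDH/TPI/NAD/arsenate coupling and diaphorase/resazurin added. Fluorescence read after 20 min at RT, 525/598 nm.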
AmpC inh detg – inhibitors of E. coli AmpC beta-lactamase with detergent | P00811 | AmpC hydrolysis of nitrocefin, absorbance 480 nm, 0.01% Triton | Potency, µM (titrated, usually from 114 µM), hits mostly inhibitors | actives 0.041% (n = 370,000) | AID 485294; note: nearly all actives have a fitted effect of over 25% in size
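AmpC (5.3 nM in the dispensed reagent) in 20 mM phosphate pH 7.0 with 0.01% (detergent screen) or 0.0001% Triton X-100 was preincubated with compounds for 15 min at room temperature. Nitrocefin was then added from an 800 uM solution, and hydrolysis was followed at 480 nm.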
Hits are given with their value; 0 = inactive; ? = inconclusive; - = not tested or not shown. Unless noted, calls come from the whole dose curve; as a rule, active = well fitted curve in the direction sought with a large enough effect; inconclusive = small, poorly fitted or top-dose-only effect, or another doubt; inactive = no such curve, though single readings can be large; an effect the other way counts as inactive or inconclusive.

SMILES	NS1 inh	AmpC no deterg	SARS PLpro yeast	Giardia FBPA inh	AmpC inh detg
CCc1ccc(NC(=O)C2=CC(c3cccs3)=NS(=O)(=O)N2C)cc1	0	18µM	0	0	0
COc1ccc(S(=O)(=O)N(C)C)cc1NC(=O)Cc1c[nH]c2ccccc12	-	22µM	0	0	0
CC(=O)Nc1ccc(N/C=C2/CCCC2=O)cc1	0	0	0	0	0
C=C1CCC[C@]2(C)C[C@H]3OC(=O)C(CNCCN(C)C)[C@H]3CC12 (stereo not given in full)	0	0	0	0	0
CCOC(=O)C1CCN(C(=O)CSc2nc(N)cc(=O)[nH]2)CC1	0	0	0	0	0
COc1ccccc1NS(=O)(=O)c1cc(NC(=O)c2ccc(=O)[nH]c2)ccc1N1CCOCC1	0	14.1µM	0	0	0
CCCCN1CCNC[C@H]1Cc1ccc(O)cc1	-	0	0	-	?
O=C1S/C(=C\C=C\c2ccco2)C(=O)N1c1ccccc1	0	0	0	0	0
COc1ccc(CCCc2n[nH]c(=S)o2)cc1	-	0	0	0	0
CCOC(=O)N=Nc1c2ccccc2c2nc3no[nH]c3nc12	-	0	0	1.58µM	0
O=C(COC(=O)C1CC1)c1c[nH]c2ccccc12	0	0	0	0	?
O=C1NCCCC2c3cc(O)c4ccccc4c3OC12N1CCCCC1 (stereo not given)	0	0	0	0.561µM	0
CC(C)(C)c1ccc(C(=O)NNc2cc(N3CCOCC3)nc(N3CCOCC3)n2)cc1	0	0	0	?	0
COc1ccc(OC)c2c1sc(=NC(=O)c1cccc(N3C(=O)CCC3=O)c1)n2C	0	40µM	0	0	?
CN1CCN(c2ncc(CN3C(=O)c4ccccc4C3=O)s2)CC1	-	0	0	0	?
CCn1c(=S)sc2c(=O)n(CC(=O)Nc3ccc(OC)c(Cl)c3)c(C)nc21	0	6.3µM	0	0	0
CCOC(=O)C1(C(=O)OCC)CC1c1ccccc1 (stereo not given)	0	4.5µM	0	0	0
CC(C)c1ccc(S(=O)(=O)/N=C2/C=CC(=O)c3ccccc32)cc1	-	28µM	0	14µM	0
CC1=C(C(=O)O)N2C(=O)C(NC(=O)c3ccccc3Cl)C2SC1 (stereo not given)	0	0	0	0	71µM
COc1ccc2nc(NC(=O)c3ccc(NS(=O)(=O)c4cccs4)cc3)sc2c1	0	2.5µM	0	0	?
O=C(Cn1c(=O)oc2cc(S(=O)(=O)N3CCCC3)ccc21)N1CCN(c2ccccn2)CC1	0	7.9µM	0	0	?
Nc1nc(SCc2ccc(Cl)c(Cl)c2)n[nH]1	0	0	0	0	0
COc1ccc(NC(=O)/C=C/c2ccccc2)cn1	0	0	0	0	0
CCc1nc2sc3c(c2c(=O)n1NC(=O)CCl)CCCC3	0	0	10µM	0	0
O=C(CCCCCNC(=O)c1ccccc1)N/N=C/c1ccc(F)cc1	0	0	0	0	0
SMILES	NS1 inh	AmpC no deterg	SARS PLpro yeast	Giardia FBPA inh	AmpC inh detg
CCOC(=O)N1CCC(Nc2cc(C)nc3c(-c4ccccc4OC)c(C)nn23)CC1	0	28µM	0	0	0
C=CCN(c1ccccc1)S(=O)(=O)c1cccc(C(=O)Nc2nc3ccccc3[nH]2)c1	0	10µM	0	0	0
C/C(=N\NC(=O)Cc1ccc(Cl)cc1)c1cccnc1	0	0	0	0	?
COCCNC(=O)CN(C(=O)Cn1nnc2ccccc21)c1ccc(C)c(F)c1	0	0	0	0	0
Cc1ccc(C(=O)C2=C(O)C(=O)N(Cc3cccnc3)C2c2ccc(Br)cc2)o1 (stereo not given)	0	0	0	-	0
O=C1/C(=C\c2cccc(O)c2O)SC(=S)N1Cc1ccccc1	0	0	0	?	0
COc1ccc(NC(=O)C(=O)NNC(=O)C(C)Oc2ccc(Cl)cc2Cl)cc1 (stereo not given)	-	31.6µM	0	0	0
COc1ccccc1NC(=O)CSc1nc(O)cc(=O)n1C	?	0	0	0	0
O=C(O)COc1ccc(/C=N/NC(=O)COc2nsnc2N2CCOCC2)cc1	0	0	0	0	0

Source: PubChem BioAssay
